These results are taken from PubChem BioAssay (NCI).

The panel holds about 83,000 compounds, 20% with a hit somewhere; the sample as a whole holds those more often.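 A percent growth of 40 corresponds to 60% growth inhibition; 0 means no net growth; -100 means all cells died. Active threshold: below 10.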 A number with no mark means an inactive call. The source made the active and inactive calls.

The test system of the test is HL-60(TB) leukemia. The experiment in a line: NCI-60 one-dose screen, 48 h (100 = growth as untreated, 0 = no growth, -100 = all killed). As to conditions: 10 µM unless noted.
`COc1cc(/C=C2\CCCC3=C2NC(C)=NC3c2cc(OC)c(OC)c(OC)c2)cc(OC)c1OC` (stereo not given): the growth was -4.1% (active).
As to `C#Cc1cccc(Nc2nc(Cl)nc3cc(NC(=O)CCl)ccc23)c1`, the growth was -45.8% (active).
Then `C=CCn1c2ccccc2c2c3c(c4c5ccccc5n(CC=C)c4c21)C(=O)N(O)C3=O`, with -39.5% (active).
For `COc1ccc(C(=O)c2sc3nc(C)cc(C)c3c2N)cc1OC` the value was 97.3%; for `O=c1[nH]c(-c2ccccn2)nc2sc3c(c12)CCCCCC3`, 10.9%; for `C#CCNC(=O)CC[C@@H](C)[C@H]1CC[C@H]2[C@@H]3CC[C@@H]4CC(=O)CC[C@]4(C)[C@H]3CC[C@]12C`, -30% [100 µM] (active).
For `Cc1cn(-c2cc(NC(=O)c3cncc(C#Cc4c(N)ncc5ccc(F)cc45)c3)cc(C(F)(F)F)c2)cn1` the value was 9.54% (active); for `CC1=C(C(=O)Nc2ccc(F)cc2)C(c2ccc(C)cc2)C2=C(CC(C)(C)CC2=O)N1` (stereo not given), 114%; for `COc1ccc(C(=O)/C=C/c2ccc(Cl)cc2)cc1S(=O)(=O)Nc1c(N)nc(SC)[nH]c1=O`, 36.8%.
For the compound `CCS/C(Nc1ccccc1)=C(\C#N)C(=O)Nc1ccc(OC)cc1`, the growth is -15.6% (active).
Then `Cc1ccccc1-n1nnc(C(=O)Nc2ccc(-c3ccccc3)cn2)c1C`, with 28.8% [50 µM].
On to `Cc1csc(C#Cc2cncc(O)c2)n1`, for which the growth is 110%.
For `Clc1ccc(-n2ncc3c(NCCCN4CCOCC4)ncnc32)cc1` the value was 86%; for `O=C1NC2(Nc3ccccc31)C(=O)Nc1c(Cl)cc(Cl)cc12` (stereo not given), 106%; for `C=C(C)[C@@H]1CC[C@]2(C(=O)N3CCN(C)CC3)CC[C@]3(C)[C@H](CC[C@@H]4[C@@]5(C)C/C(=C/c6ccco6)C(=O)C(C)(C)[C@@H]5CC[C@]43C)[C@@H]12`, 64.2%.
Then `COc1ccc(N2CCN(CC(=O)N3CCN(c4nnc(-c5ccc(Cl)cc5)c(-c5ccc(Cl)cc5)n4)CC3)CC2)cc1`, with -19.9% (active).
For `COc1cc2nc(-c3cccc4cccnc34)nc(NC3CCN(Cc4ccccc4)CC3)c2cc1OC` the value was -63.4% (active); for `CC1=CCC(OC(=O)C(C)(O)CCC(O)(C(=O)OC2(C)C=CC(O)(C(C)C)CC2)C(C)C)(C(C)C)CC1` (stereo not given), 110%.
Take `COc1ccc(N=Nc2ccc(O)c(=O)cc2)cc1`: the growth was -33.2% (active).
For the compound `COC(=O)/C=C1/SC(=Nc2ccc([N+](=O)[O-])cc2)N(CCc2c[nH]c3ccc(O)cc23)C1=O`, the growth is 32.2%.
Then `O=C1c2cc3c(cc2-c2c1c1cc(Cl)c(Cl)cc1c(=O)n2CCCn1ccnc1)OCO3`, with -19.4% (active); and `COc1cc(Cl)cc(-c2nn(C(=O)NS(=O)(=O)c3ccccc3)cc2-c2ccncc2)c1`, with 94.3%; and `COC(=O)C(C)[C@H]1CC[C@@H]2[C@]1(C)CC=C1[C@]23C=C[C@]2(C[C@@H](OC(C)=O)CC[C@]12C)C(C(=O)OC)C3C(=O)OC` (stereo not given in full), with 66.9%.
Take `Cc1c2cnccc2c(C)c2c1oc1ccccc12`: the growth is 61.8%.
For `O=C(/C=C/c1ccccc1)C(Br)C(Br)c1ccccc1` (stereo not given) the value was -41.8% (active); for `Cc1cc(OCCO)cc(C)c1Cl`, 100%.
In the case of `Cc1ccc(S(=O)(=O)Nc2c(Br)cc(Br)cc2C(N)=O)cc1`, the growth was 83%.
For `c1ccc2cc(C[n+]3ccn(CCCCCCn4cc[n+](Cc5ccc6ccccc6c5)c4)c3)ccc2c1` the value was 87.9%.
Then `COc1cc(-c2nc3ccccc3s2)ccc1OCc1nc2n(n1)S(=O)(=O)c1ccccc1N2C`, with 79.2%; and `Fc1ccc2[nH]cc(SSc3c[nH]c4ccc(F)cc34)c2c1`, with -32.3% (active); and `CC(C)COCC(CN(Cc1ccccc1)c1ccccc1)N1CCCC1` (stereo not given), with 82.4%.
Then `CS(=O)(=O)c1ccc(-c2[nH]c3ccc(F)cc3c2/C=N/O)cc1`, with 101%; and `CN(C)CCCN1c2nc3ccccc3cc2Sc2cc3ccccc3nc21`, with 43.9%; and `COc1ccc(C/C(C)=C(\c2ccc(Cl)cc2)c2ccc(OCCN3CCCC3)cc2)cc1`, with 76.9%.
Turning to `Fc1ccc(-c2nn3c(-c4cc(C(F)(F)F)cc(C(F)(F)F)c4)nnc3s2)cc1`, the growth is 92.2%.
Then `O=C(CN1CCN(c2cc3c(cc2F)c(=O)c(C(=O)O)cn3C2CC2)CC1)Nc1nc(-c2ccc(Cl)cc2)cs1`, with 19.6%; and `O=C(O)CCN1C(=O)/C(=C/C(Cl)=C/c2ccccc2)SC1=S`, with 5.78% (active); and `O=C(Nc1cccc([N+](=O)[O-])c1)c1ccc2ccccc2c1O`, with 39.4%.
For `N#Cc1c(-c2ccccc2)nc(SCC(=O)Nc2nc(-c3ccc(Cl)cc3)cs2)[nH]c1=O`, the growth was 96.1%.
Then `COc1cc(OC)c(/C=C/c2ccc3ccccc3[n+]2C)c(OC)c1`, with -29.5% (active).
